# Calls of active or inactive are those of the source. Rule for the calls: active = hit-call score of the fitted dose curve at least 0.9, where 1 is the maximum; inactive = score below 0.9.
# Experiments:
# [1] = molecular target: Paired box protein Pax-6 (Homo sapiens) (UniProt P26367); assay: ATG_Pax6_CIS: Attagene CIS-FACTORIAL HepG2 Assay for human Paired Box 6 (PAX6) (AID 2282956); details: HepG2 CIS-FACTORIAL PAX6 reporter transcription, RNA readout; actives raise or lower the signal
# In short: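 Multiplexed cis-reporter HepG2 system; 24 h treatment; reporter mRNA read by RT-PCR/CE fluorescence; bidirectional fit vs DMSO.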
# [2] = ATG_PXRE_CIS: Attagene CIS-FACTORIAL HepG2 Assay for human Pregnane X Receptor Element (PXRE) (AID 2282957); details: HepG2 Attagene CIS-FACTORIAL PXRE reporter, mRNA; actives raise or lower the signal
# In short: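 Transfect HepG2 with MRTUs (cis promoter elements); dose chemical, incubate 24 h; isolate RNA, RT with oligo(dT), PCR, 6-FAM label, HpaI cut, CE. Gain/loss fit vs DMSO.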
# [3] = ATG_PPRE_CIS: Attagene CIS-FACTORIAL HepG2 Assay for human Peroxisome Proliferator-activated Response Element (PPRE) (AID 2282958); details: HepG2 PPRE cis-element reporter, Attagene transcription factor profiling; actives raise or lower the signal
# In short: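 DMSO served as negative control and baseline for bidirectional curve fitting. Signal came from PPRE-regulated reporter mRNA in HepG2 cells, measured 24 h post-dosing by RT-PCR, 6-FAM primer extension and capillary electrophoresis.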
# [4] = ATG_RORE_CIS: Attagene CIS-FACTORIAL HepG2 Assay for human RAR-related Orphan Receptor Element (RORE) (AID 2282959); details: HepG2 Attagene cis-factorial RORE reporter, mRNA; actives raise or lower the signal
# In short: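 Transfect HepG2 with MRTUs; treat 24 h; extract RNA; RT with oligo(dT); PCR with reporter-specific primers; 6-FAM primer extension; HpaI digest 2 h at 37 C; capillary electrophoresis. Fit vs DMSO, bidirectional.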
# [5] = ATG_Sox_CIS: Attagene CIS-FACTORIAL HepG2 Assay for human SRY-box transcription factor (SOX) (AID 2282960); details: HepG2 Attagene cis-factorial SOX reporter, mRNA; actives raise or lower the signal
# In short: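 Fluorescence-labelled cDNA fragments from reporter transcripts, sized by CE, give the signal. Cells: HepG2, transiently transfected with cis-regulated reporter units. Exposure 24 h; DMSO negative control; bidirectional curve fitting.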
# [6] = molecular target: Transcription factor Sp1 (Homo sapiens) (UniProt P08047); assay: ATG_Sp1_CIS: Attagene CIS-FACTORIAL HepG2 Assay for human Specificity Protein 1 (Sp1) (AID 2282961); details: HepG2 Sp1 cis-reporter transcription, actives raise or lower the signal
# Transcription factor Sp1 (Homo sapiens), sequence (P08047 whole entry, looked up): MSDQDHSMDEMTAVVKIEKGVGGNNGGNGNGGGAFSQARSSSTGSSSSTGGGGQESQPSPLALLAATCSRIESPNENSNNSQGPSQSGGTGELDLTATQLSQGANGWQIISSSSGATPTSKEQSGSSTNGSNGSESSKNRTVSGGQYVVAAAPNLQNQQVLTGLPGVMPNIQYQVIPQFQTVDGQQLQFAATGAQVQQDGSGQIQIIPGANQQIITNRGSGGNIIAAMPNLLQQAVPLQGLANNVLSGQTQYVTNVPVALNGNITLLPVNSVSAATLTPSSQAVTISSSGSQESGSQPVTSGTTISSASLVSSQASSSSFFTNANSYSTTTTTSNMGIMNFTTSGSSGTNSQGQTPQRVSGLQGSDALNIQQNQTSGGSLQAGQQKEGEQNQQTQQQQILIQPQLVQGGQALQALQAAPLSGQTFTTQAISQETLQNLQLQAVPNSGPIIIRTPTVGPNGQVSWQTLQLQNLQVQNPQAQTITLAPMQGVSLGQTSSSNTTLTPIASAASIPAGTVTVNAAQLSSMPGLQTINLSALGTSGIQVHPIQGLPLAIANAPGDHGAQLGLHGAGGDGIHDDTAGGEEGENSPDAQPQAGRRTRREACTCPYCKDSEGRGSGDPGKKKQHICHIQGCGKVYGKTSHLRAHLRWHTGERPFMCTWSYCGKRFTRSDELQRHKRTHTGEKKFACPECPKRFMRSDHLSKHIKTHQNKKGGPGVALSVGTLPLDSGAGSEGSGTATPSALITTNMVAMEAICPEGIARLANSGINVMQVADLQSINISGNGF
# In short: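 Chemicals are dosed onto HepG2 cells transfected with multiple cis-promoter reporter constructs, and after 24 h reporter RNA is reverse-transcribed, PCR-amplified and resolved by capillary electrophoresis for fluorescence quantitation; activity is scored up or down against DMSO.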
# [7] = ATG_SREBP_CIS: Attagene CIS-FACTORIAL HepG2 Assay for human Sterol Regulatory Element Binding (SREBP) (AID 2282962); details: HepG2 Attagene cis-factorial SREBP reporter, mRNA; actives raise or lower the signal
# In short: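 mRNA induction of transfected cis-promoter reporters in HepG2 cells, 24 h post-dose. Detection: RT-PCR with 6-FAM-labelled products, HpaI digest, capillary electrophoresis. DMSO served as negative control and baseline.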
# [8] = molecular target: Signal transducer and activator of transcription 3 (Homo sapiens) (UniProt P40763); assay: ATG_STAT3_CIS: Attagene CIS-FACTORIAL HepG2 Assay for human Signal Transducer and Activator of Transcription 3 (STAT3) (AID 2282963); details: HepG2, Attagene cis-factorial STAT3 reporter transcription; actives raise or lower the signal
# Signal transducer and activator of transcription 3 (Homo sapiens), sequence (P40763 whole entry, looked up): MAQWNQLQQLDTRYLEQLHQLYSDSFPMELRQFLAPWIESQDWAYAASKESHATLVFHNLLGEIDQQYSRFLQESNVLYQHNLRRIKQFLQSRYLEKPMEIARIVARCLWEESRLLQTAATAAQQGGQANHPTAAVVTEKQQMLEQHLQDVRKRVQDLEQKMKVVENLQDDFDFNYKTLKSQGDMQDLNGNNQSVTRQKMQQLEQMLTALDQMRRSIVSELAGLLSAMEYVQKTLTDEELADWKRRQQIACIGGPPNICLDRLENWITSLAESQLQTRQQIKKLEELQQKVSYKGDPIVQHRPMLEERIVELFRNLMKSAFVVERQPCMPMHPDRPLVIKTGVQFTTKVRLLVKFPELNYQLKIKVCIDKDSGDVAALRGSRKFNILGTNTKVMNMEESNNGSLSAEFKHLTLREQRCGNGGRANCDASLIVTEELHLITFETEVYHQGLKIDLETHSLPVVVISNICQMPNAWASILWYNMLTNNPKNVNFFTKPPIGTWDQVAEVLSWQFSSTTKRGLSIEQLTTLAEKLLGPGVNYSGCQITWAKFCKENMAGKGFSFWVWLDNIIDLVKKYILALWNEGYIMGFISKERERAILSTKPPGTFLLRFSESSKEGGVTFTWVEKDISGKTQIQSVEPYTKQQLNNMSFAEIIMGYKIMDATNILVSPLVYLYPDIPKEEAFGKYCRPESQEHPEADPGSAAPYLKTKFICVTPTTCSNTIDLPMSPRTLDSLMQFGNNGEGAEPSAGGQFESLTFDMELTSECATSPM
# In short: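 Endogenous STAT3-responsive cis-element activity was read in transiently transfected HepG2 cells after 24 h treatment. Reporter transcripts were quantified via RT-PCR and capillary electrophoresis, with DMSO as negative control and bidirectional curve fitting.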
# [9] = ATG_TCF_b_cat_CIS: Attagene CIS-FACTORIAL HepG2 Assay for human T-Cell-Factor with beta-catenin (TCF/b-cat) (AID 2282965); details: HepG2 TCF/beta-catenin cis-reporter transcription, actives raise or lower the signal
# In short: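 Measured: reporter mRNA in HepG2 transiently transfected with cis-promoter reporter units, 24 h after chemical addition. Fitting was bidirectional, DMSO as negative control.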
# [10] = ATG_TA_CIS: Attagene CIS-FACTORIAL HepG2 Assay for human TA Basal Promoter (AID 2282964); details: HepG2 Attagene CIS-factorial TA basal promoter reporter; actives raise or lower the signal
# In short: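 Cis-factorial format in HepG2: reporters report endogenous factors, not chimeric Gal4 fusions. After 24 h treatment, reporter transcripts were measured by RT-PCR-capillary electrophoresis fluorescence, analysed bidirectionally versus DMSO.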
# Paired box protein Pax-6 (Homo sapiens), sequence (P26367 whole entry, looked up): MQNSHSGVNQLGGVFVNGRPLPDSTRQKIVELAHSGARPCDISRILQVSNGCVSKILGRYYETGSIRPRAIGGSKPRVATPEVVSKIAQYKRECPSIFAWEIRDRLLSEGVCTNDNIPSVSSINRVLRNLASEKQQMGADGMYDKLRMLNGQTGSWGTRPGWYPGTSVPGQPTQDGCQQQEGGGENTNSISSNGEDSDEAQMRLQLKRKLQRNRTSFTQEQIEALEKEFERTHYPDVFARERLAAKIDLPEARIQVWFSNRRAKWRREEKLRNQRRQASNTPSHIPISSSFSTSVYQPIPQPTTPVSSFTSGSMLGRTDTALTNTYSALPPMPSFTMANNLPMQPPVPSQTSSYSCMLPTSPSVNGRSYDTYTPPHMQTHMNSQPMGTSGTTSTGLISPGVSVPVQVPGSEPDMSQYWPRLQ
SMILES,outcome [1],AC50 [2],outcome [3],outcome [4],outcome [5],outcome [6],outcome [7],outcome [8],outcome [9],outcome [2],outcome [10],AC50 [1],AC50 [3],AC50 [4],AC50 [6],AC50 [7]
CC(C=O)Cc1ccc(C(C)(C)C)cc1 (stereo not given),inactive,27.6 µM (active),inactive,inactive,inactive,inactive,inactive,inactive,inactive,,,,,,,
CCCC(=O)OCCc1ccccc1,inactive,,inactive,inactive,inactive,inactive,inactive,,inactive,inactive,inactive,,,,,
Oc1ccc2cc(SSc3ccc4cc(O)ccc4c3)ccc2c1,,6.48 µM (active),,,inactive,,,inactive,inactive,,,27.1 µM (active),160 µM (active),33.5 µM (active),75.2 µM (active),8.33 µM (active)
Nc1ccc(Cl)c([N+](=O)[O-])c1,inactive,37.6 µM (active),inactive,inactive,inactive,inactive,inactive,,inactive,,inactive,,,,,
Cc1ncc[nH]1,inactive,,inactive,inactive,inactive,inactive,inactive,inactive,inactive,inactive,,,,,,
CCCCCC(C=O)=Cc1ccccc1,inactive,24.5 µM (active),,inactive,inactive,inactive,inactive,,inactive,,inactive,,26.5 µM (active),,,
CN1CCOCC1,inactive,,inactive,inactive,inactive,inactive,inactive,,inactive,inactive,inactive,,,,,
OCCCCC(O)CO (stereo not given),inactive,,inactive,inactive,inactive,inactive,inactive,inactive,inactive,inactive,,,,,,
CC=CC=CCOC(=O)C(C)C,inactive,25 µM (active),inactive,inactive,inactive,inactive,inactive,inactive,inactive,,,,,,,
CCCC(=O)OC(C)(C)Cc1ccccc1,inactive,27 µM (active),,inactive,inactive,inactive,inactive,,inactive,,inactive,,178 µM (active),,,
Cc1cccc(Nc2ccccc2)c1,,26.6 µM (active),inactive,inactive,inactive,,,inactive,inactive,,inactive,120 µM (active),,,127 µM (active),100 µM (active)
CC=Cc1ccc(OCC)c(O)c1,inactive,65.8 µM (active),inactive,inactive,inactive,inactive,inactive,inactive,inactive,,inactive,,,,,
O=Cc1ccccc1S(=O)(=O)O,inactive,,inactive,inactive,inactive,inactive,inactive,,inactive,inactive,,,,,,
Cc1ccc(-c2ccccc2)cc1,inactive,27.3 µM (active),inactive,inactive,inactive,inactive,inactive,,inactive,,inactive,,,,,
CC(=O)CC(=O)Nc1ccccc1,inactive,,inactive,,inactive,inactive,inactive,inactive,inactive,inactive,inactive,,,,,
CC/C=C\CC/C=C/CO,inactive,27.3 µM (active),inactive,inactive,inactive,,inactive,inactive,inactive,,,,,,,
CCNCCO,inactive,,inactive,inactive,inactive,,inactive,inactive,inactive,inactive,inactive,,,,,
Cc1cc(C)nc(NS(=O)(=O)c2ccc(N)cc2)n1,inactive,46.5 µM (active),inactive,,inactive,inactive,inactive,inactive,,,inactive,,,,,
Nc1ccc2cc(S(=O)(=O)O)cc(O)c2c1N=Nc1ccccc1C(F)(F)F,inactive,38.5 µM (active),inactive,,inactive,inactive,inactive,inactive,inactive,,inactive,,,,,

# — PubChem BioAssay (EPA / NIEHS)
